Columns and labels:
Assay in all cases: log2 ratio of Biotin-Ahx-Ub-VS probe labelling (fragment/DMSO); higher = less target engagement (more negative = stronger competition), active = hit call of the paper (q ≤ 0.05, log2 ratio ≤ -1)
Settings in all cases: compound concentration: 200 uM; treatment time: 3 h
[1] = molecular target: T1, USP42 (UniProt Q9H9J4)
T1 sequence (whole entry): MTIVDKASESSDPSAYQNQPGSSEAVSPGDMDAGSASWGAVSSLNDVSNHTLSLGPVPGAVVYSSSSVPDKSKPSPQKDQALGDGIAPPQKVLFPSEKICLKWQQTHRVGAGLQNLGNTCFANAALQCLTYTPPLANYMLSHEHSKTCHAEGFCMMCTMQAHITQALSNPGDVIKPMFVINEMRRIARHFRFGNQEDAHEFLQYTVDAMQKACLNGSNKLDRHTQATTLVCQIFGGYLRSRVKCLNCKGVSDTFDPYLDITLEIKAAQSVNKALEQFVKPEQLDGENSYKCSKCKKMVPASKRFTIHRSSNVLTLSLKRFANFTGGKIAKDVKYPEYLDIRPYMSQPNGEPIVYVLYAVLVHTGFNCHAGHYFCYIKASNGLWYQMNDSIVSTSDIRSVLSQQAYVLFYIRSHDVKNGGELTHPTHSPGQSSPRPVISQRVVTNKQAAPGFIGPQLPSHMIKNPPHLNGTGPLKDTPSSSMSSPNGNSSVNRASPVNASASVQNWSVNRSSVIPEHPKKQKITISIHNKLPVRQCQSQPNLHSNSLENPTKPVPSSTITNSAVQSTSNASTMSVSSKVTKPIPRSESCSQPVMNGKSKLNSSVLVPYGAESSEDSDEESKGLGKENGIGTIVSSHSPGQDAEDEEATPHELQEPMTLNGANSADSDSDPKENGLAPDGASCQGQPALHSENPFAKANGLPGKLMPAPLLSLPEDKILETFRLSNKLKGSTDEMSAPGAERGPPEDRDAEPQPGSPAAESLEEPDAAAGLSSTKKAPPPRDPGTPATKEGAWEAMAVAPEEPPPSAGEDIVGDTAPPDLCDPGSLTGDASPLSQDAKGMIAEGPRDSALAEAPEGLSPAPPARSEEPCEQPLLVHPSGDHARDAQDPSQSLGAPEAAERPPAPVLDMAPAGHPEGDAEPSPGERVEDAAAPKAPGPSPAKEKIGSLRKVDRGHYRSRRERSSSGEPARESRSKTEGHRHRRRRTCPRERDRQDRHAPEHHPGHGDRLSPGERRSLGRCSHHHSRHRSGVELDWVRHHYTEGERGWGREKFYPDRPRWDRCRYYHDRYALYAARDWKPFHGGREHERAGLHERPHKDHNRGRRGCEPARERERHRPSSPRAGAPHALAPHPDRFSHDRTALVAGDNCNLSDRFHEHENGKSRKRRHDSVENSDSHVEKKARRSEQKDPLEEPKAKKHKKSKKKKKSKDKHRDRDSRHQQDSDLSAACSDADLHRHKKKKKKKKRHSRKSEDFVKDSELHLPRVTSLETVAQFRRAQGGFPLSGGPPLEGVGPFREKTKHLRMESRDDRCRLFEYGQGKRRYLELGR
Procedure, shortened: (§1)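 Fragment (200 µM) or vehicle was incubated for 3 h with triplicate HEK293T lysate samples of 495 µg, which were then treated with Biotin-Ahx-Ub-VS at 0.5 µM final for 1 h. Labelled DUBs were enriched on NeutrAvidin, digested with LysC and trypsin, and analysed by diaPASEF LC-MS/MS. Values are average log2 fragment/vehicle ratios from an unpaired t-test on global-median-normalised Spectronaut label-free quantities, using proteins with ≥2 unique peptides.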

[2] = molecular target: USP46 (UniProt P62068)
Procedure, shortened: as §1

[3] = molecular target: T2, USP47 (UniProt Q96K76)
T2 sequence (whole entry): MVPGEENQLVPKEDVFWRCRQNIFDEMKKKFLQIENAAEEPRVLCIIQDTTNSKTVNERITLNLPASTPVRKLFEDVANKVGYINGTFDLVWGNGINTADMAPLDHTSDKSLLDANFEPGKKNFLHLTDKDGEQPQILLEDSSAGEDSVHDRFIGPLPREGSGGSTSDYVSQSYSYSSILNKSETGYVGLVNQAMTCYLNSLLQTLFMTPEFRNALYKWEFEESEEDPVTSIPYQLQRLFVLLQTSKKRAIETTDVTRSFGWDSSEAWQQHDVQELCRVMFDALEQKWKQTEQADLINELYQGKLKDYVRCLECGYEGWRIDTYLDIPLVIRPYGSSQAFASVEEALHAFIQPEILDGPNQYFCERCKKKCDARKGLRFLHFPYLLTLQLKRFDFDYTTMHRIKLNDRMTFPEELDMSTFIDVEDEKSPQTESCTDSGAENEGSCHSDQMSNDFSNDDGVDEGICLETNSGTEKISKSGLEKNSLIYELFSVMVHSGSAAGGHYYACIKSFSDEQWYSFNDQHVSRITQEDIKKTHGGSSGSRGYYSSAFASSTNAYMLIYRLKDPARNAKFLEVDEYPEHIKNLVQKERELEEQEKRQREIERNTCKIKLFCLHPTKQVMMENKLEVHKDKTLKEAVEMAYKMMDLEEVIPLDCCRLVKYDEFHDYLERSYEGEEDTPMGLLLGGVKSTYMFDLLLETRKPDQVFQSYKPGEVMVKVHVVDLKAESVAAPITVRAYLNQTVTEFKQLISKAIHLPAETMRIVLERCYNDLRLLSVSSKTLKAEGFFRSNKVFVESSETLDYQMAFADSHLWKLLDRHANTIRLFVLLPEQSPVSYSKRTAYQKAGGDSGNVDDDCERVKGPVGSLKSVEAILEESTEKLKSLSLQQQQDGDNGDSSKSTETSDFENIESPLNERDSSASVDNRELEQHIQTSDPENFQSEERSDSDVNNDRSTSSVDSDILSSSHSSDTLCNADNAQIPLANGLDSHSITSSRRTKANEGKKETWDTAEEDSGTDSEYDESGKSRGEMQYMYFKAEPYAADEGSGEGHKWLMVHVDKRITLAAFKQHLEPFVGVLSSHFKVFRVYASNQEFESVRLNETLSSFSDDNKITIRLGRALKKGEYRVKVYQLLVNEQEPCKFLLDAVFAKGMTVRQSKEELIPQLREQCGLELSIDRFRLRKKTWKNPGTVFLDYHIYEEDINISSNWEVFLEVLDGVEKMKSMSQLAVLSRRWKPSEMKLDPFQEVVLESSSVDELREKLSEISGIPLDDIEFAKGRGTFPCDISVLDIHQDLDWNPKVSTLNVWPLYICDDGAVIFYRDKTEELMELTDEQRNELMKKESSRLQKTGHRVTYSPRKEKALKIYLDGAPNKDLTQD
Procedure, shortened: as §1

[4] = molecular target: T3, USP48 (UniProt Q86UV5)
T3 sequence (whole entry): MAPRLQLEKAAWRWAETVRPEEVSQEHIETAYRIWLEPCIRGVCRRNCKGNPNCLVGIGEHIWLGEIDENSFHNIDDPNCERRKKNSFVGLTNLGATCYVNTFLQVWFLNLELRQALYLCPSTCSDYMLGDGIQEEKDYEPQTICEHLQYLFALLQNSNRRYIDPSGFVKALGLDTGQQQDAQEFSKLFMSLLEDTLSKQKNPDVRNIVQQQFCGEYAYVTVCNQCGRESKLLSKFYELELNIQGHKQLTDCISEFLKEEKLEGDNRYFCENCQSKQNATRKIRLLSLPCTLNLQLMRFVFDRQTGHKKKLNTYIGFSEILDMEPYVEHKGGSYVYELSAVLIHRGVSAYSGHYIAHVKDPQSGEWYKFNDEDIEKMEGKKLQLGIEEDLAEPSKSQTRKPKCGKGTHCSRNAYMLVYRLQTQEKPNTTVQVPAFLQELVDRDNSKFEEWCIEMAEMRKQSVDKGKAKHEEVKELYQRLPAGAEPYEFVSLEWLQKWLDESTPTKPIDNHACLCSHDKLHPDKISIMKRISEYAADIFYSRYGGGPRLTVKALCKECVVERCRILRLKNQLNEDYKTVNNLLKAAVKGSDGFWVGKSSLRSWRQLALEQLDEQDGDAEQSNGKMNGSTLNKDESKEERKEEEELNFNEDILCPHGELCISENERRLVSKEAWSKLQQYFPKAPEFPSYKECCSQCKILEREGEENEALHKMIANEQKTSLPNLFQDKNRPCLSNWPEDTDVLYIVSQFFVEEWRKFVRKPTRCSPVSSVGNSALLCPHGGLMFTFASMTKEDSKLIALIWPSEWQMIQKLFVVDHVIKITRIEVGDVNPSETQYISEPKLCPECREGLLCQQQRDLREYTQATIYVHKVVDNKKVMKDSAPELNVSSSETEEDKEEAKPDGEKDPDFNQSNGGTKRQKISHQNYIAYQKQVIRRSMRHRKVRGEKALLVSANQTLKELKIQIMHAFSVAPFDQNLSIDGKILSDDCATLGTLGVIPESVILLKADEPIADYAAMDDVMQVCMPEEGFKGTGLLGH
Procedure, shortened: as §1

[5] = molecular target: T4, USP5 (UniProt P45974)
T4 sequence (whole entry): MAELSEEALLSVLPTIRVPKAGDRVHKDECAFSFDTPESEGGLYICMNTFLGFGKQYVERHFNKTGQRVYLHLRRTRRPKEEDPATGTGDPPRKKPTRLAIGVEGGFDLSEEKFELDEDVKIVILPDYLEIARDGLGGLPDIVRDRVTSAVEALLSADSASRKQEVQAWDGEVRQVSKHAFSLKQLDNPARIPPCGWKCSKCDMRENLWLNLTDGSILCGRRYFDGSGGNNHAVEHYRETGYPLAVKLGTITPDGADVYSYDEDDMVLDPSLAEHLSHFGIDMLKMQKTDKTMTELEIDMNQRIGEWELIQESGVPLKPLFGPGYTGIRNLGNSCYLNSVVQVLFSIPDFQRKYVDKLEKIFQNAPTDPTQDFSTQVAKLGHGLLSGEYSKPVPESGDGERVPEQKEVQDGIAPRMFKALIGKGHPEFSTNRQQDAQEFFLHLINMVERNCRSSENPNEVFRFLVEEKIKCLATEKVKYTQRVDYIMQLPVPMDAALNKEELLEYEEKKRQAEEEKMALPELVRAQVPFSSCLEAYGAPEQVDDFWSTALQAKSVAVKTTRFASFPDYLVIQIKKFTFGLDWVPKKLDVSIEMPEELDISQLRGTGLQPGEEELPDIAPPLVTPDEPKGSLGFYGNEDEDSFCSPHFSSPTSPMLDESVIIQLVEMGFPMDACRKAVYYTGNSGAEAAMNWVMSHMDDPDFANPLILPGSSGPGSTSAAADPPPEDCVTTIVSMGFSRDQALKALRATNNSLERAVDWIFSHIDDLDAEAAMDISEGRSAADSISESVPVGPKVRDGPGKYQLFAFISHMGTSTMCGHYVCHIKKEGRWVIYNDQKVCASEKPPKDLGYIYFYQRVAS
Procedure, shortened: as §1

[6] = molecular target: USP54 (UniProt Q70EL1)
Procedure, shortened: as §1

[7] = molecular target: USP7 (UniProt Q93009)
Procedure, shortened: as §1

[8] = molecular target: T5, USP8 (UniProt P40818)
T5 sequence (whole entry): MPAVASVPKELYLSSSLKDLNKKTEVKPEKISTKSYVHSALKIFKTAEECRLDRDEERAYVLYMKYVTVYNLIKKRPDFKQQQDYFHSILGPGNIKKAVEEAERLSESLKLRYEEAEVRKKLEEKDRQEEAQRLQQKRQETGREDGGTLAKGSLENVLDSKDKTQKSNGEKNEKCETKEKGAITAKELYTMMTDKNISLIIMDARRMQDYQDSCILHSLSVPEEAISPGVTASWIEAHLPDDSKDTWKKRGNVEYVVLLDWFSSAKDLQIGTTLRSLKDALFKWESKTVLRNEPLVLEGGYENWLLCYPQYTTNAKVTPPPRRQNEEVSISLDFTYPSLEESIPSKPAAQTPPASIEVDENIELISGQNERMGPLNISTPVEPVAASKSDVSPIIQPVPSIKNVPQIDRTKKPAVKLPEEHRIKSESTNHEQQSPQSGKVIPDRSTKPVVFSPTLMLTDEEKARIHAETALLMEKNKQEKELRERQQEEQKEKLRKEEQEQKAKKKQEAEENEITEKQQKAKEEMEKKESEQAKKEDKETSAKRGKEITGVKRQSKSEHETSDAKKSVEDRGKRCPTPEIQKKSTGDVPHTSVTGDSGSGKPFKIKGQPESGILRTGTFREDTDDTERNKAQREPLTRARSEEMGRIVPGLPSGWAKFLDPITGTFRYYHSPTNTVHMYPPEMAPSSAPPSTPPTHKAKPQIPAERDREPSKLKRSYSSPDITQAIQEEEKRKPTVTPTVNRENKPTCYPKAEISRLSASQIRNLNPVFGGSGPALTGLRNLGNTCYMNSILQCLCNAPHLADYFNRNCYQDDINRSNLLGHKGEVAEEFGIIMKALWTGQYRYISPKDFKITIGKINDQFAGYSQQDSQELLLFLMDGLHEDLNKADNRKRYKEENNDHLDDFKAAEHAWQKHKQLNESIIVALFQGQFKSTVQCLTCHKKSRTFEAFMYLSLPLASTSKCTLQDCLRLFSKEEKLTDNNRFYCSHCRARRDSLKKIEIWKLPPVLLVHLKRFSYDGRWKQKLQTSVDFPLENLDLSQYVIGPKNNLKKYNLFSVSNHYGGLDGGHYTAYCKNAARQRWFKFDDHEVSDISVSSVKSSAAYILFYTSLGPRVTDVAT
Procedure, shortened: as §1

[9] = molecular target: USP9X (UniProt Q93008)
Procedure, shortened: as §1

[10] = molecular target: UniProt O00487
Procedure, shortened: as §1

Measured: log2 ratio of Biotin-Ahx-Ub-VS probe labelling

USP9X, sequence (Q93008 whole entry): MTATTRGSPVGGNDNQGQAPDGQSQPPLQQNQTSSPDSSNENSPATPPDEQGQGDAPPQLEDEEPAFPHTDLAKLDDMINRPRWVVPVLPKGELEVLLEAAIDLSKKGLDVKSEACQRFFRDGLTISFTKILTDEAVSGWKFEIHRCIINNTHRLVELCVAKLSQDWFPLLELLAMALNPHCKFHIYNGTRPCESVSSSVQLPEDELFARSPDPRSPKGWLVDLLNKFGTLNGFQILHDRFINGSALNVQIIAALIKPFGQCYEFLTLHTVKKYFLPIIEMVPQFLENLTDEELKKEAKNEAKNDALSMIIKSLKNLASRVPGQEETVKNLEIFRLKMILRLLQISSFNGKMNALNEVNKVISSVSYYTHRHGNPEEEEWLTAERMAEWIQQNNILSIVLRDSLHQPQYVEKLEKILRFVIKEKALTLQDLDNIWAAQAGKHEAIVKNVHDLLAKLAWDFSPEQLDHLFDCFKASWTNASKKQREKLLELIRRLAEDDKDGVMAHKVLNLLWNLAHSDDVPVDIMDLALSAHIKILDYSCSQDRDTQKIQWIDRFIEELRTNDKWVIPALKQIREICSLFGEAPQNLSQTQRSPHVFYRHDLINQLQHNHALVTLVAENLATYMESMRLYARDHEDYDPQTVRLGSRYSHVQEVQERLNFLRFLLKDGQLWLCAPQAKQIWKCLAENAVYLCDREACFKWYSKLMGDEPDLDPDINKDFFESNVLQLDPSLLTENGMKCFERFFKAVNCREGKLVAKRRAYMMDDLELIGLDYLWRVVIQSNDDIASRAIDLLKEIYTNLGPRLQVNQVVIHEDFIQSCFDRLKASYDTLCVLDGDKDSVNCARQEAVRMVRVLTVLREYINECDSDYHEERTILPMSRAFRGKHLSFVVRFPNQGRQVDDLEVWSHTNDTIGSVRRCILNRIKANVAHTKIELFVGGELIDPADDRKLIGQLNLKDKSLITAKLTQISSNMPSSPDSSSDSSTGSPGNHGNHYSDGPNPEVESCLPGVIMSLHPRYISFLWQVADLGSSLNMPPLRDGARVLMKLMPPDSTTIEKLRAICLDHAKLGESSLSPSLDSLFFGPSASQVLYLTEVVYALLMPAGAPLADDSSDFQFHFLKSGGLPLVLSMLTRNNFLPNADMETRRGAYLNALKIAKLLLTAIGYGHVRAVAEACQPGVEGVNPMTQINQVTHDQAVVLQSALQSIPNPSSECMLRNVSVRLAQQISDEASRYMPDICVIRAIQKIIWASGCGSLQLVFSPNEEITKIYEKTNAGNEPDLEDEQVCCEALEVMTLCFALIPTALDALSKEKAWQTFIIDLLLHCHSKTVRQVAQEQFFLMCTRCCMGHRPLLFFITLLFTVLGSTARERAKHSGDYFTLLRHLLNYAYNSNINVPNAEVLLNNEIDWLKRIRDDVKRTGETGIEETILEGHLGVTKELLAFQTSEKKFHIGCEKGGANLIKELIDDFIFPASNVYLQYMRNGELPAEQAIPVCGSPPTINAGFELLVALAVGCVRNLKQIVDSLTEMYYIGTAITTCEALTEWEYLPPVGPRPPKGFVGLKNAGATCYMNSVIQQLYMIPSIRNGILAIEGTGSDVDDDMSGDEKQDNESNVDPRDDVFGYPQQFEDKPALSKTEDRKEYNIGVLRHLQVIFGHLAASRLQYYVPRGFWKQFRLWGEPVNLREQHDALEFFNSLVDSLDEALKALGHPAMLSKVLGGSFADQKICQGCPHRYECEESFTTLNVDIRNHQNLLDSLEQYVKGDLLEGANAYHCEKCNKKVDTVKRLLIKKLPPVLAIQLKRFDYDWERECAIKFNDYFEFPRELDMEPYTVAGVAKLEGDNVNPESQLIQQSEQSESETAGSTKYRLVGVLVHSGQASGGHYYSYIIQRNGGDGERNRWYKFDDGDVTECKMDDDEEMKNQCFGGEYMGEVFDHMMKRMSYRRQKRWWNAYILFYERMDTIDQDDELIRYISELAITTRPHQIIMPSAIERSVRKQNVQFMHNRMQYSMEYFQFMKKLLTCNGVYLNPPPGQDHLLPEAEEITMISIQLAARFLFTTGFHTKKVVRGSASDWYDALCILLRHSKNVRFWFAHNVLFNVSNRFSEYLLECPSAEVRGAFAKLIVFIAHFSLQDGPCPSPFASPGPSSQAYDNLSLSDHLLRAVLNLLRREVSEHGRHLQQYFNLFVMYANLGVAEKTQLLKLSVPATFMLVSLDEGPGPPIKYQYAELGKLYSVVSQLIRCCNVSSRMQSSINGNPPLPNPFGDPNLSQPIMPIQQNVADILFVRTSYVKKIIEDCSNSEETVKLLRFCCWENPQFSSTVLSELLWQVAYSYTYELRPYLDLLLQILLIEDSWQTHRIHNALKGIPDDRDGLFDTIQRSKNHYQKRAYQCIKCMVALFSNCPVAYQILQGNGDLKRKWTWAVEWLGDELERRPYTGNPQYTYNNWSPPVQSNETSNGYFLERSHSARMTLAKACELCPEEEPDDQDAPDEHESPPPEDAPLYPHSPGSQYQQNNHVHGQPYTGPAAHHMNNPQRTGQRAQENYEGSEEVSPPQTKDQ
USP54, sequence (Q70EL1 whole entry): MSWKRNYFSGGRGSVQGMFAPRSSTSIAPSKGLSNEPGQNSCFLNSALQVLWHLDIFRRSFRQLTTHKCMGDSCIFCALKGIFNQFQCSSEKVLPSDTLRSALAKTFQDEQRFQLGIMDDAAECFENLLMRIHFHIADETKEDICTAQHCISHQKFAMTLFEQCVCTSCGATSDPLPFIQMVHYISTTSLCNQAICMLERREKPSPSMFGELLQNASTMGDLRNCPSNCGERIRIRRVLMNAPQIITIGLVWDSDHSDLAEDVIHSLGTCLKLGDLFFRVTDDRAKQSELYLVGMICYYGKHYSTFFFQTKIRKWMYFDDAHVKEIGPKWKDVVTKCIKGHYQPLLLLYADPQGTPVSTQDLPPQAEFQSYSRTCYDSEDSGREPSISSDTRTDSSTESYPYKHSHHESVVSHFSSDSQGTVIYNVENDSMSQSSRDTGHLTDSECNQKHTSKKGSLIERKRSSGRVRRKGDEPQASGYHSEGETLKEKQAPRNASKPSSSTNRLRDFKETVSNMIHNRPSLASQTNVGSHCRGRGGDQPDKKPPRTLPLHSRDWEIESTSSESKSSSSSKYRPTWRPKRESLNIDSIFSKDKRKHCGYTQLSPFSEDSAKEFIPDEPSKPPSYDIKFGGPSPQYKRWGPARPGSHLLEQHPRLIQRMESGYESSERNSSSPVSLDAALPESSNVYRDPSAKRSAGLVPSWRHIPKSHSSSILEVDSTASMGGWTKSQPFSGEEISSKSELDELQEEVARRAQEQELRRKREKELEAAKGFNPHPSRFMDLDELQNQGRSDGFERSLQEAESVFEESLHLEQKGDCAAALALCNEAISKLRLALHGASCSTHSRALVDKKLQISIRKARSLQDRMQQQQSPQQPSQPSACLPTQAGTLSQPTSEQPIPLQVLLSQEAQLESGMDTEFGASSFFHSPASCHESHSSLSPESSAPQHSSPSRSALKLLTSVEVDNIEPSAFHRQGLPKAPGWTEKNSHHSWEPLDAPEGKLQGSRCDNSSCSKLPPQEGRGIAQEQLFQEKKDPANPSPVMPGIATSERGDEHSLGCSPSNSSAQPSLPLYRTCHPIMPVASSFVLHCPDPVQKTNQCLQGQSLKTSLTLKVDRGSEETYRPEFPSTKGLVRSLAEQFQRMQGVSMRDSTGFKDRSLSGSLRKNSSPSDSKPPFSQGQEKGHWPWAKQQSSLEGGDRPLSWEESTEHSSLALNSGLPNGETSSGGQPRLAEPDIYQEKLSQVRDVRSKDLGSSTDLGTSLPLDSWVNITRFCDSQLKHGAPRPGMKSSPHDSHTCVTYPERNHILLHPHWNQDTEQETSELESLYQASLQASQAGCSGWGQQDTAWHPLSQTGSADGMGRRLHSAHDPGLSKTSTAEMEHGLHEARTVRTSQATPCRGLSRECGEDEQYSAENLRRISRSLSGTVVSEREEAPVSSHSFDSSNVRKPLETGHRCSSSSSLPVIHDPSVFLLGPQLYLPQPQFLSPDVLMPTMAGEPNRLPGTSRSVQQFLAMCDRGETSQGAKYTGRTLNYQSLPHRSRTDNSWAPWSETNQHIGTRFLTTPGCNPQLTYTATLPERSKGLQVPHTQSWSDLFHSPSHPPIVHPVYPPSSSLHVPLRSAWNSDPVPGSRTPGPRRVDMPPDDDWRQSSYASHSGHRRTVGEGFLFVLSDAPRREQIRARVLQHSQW
UniProt O00487, sequence (O00487 whole entry): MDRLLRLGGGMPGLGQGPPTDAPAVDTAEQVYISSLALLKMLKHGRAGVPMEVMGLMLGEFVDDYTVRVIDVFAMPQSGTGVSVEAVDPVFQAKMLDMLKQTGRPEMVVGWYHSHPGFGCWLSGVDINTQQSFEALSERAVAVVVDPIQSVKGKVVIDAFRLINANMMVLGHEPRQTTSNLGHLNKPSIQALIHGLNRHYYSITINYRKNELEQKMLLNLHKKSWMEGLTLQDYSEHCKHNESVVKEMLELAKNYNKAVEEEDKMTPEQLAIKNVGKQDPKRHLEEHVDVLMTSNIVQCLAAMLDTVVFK
USP46, sequence (P62068 whole entry): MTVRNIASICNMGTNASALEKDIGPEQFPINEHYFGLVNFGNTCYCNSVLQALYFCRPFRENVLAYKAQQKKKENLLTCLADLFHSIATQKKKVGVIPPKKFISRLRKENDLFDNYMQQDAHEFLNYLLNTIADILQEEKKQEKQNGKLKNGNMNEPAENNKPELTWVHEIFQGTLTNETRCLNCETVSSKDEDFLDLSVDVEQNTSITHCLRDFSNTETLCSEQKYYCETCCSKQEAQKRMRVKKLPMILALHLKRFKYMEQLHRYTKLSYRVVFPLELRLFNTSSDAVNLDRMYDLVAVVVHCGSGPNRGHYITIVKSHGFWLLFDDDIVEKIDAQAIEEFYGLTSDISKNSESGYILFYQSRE

CC1CCc2onc(CNC(=O)CCl)c2C1 (stereo not given)
inactive: [1] 0.0513 | [2] 0.0919 | [3] -0.0836 | [4] 0.185 | [5] 0.386 | [6] 0.0792 | [7] -0.00387 | [8] -0.212 | [9] -0.154 | [10] 0.0127

Reference: the supplement of paper PMC11732987, “Enantioselective OTUD7B fragment discovery through chemoproteomics screening and high-throughput optimisation” (Communications Chemistry, 2025)
